Only some compounds are listed: those with a hit (about 8.3% of all), similar ones and a draw of the others.
LASV entry inh: inhibitors of Lassa virus binding or cell entry; Lassa virus pseudotype entry inhibition, cell reporter; Potency, µM (top dose mostly 37.9 µM), usual class: inhibitors; 1.2% of 300,000 active; calls by dose curve; tested in HEK293 cells; note: nearly all actives have a fitted effect of over 50% in size
FMDV antiviral: blocks foot and mouth disease virus | FMDV antiviral cell-based qHTS | Potency, µM (titrated, usually from 57.9 µM), usual class: inhibitors | 1.2% of 410,000 active; calls by dose curve; tested in HEK293T cells; note: read-out not given here; nearly all actives have a fitted effect of over 45% in size
HCMV inh: inhibitors of human cytomegalovirus | HFF cells, HCMV-luciferase reporter, 72 h; active compounds read low | activity change, negative = inhibition, % at 57.5 µM | 4.5% of 410,000 active | AID 1259415; in the data active = activity change below about -60%; inconclusive = no clear call, values can overlap the other calls; inactive = above about -39%
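Luciferase read-out from HCMV-luciferase-infected HFFs (MOI 1 PFU/cell) 72 h post infection at 37C; compounds added after 16 h cell attachment; activity normalized between buffer-only basal and Salinomycin (10uM) inhibitor controls.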
Marburg entry inh: inhibitors of Marburg virus binding or cell entry | AID 540276 | Marburg virus pseudotyped entry inhibition, cell reporter | 1.8% of 300,000 active | Potency, µM (highest dose often 37.8 µM), most hits filed as inhibitors; calls by dose curve; tested in HEK293 cells
FBPA Giardia inh: Giardia lamblia aldolase inhibition | A8B2U2 | purified Giardia FBPA | Potency, µM (doses to about 59.6 µM), hits mostly inhibitors | 0.71% of 290,000 active | AID 2451; note: nearly all actives have a fitted effect of over 55% in size
Target sequence (A8B2U2 whole entry, looked up): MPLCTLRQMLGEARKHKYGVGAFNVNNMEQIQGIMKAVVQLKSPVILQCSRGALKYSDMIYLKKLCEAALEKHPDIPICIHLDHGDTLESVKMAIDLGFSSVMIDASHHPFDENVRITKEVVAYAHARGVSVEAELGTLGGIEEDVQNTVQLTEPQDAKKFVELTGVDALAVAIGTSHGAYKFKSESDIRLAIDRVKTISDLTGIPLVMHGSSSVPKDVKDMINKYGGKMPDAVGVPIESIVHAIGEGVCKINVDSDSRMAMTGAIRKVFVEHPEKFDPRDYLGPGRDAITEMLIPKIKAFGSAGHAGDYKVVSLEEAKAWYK
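Giardia FBPA (40 nM reagent) was preincubated 10 min at RT with compound (up to 57.5 uM final), then substrate plus GAPDH/TPI/NAD/arsenate coupling system with diaphorase/resazurin was added; resorufin fluorescence (525/598 nm) was read after 20 min.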
HCV inhibitor: inhibitors of hepatitis C virus infection | Huh7.5.1 HCVcc-Cre infection, luciferase reporter, 44 h | Potency, µM (series often up to 41.8 µM), most hits filed as inhibitors | 3.4% of 340,000 active
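A cell-based infection assay in which seeded cells (1,000 per well) receive test compound after 4 h, are inoculated with HCVcc-Cre at approximately 0.5 moi, and are incubated 44 h before luminescence detection.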
Hits are given with their value; - = inactive; ? = inconclusive; . = not tested or not shown; ! = repeats disagree; [ ] = dose if it differs, or a comment. Unless noted, calls come from the whole dose curve; as a rule, active = well fitted curve in the direction sought with a large enough effect; inconclusive = small, poorly fitted or top-dose-only effect, or another doubt; inactive = no such curve, though single readings can be large; an effect the other way counts as inactive or inconclusive.

SMILES | LASV entry inh | FMDV antiviral | HCMV inh | Marburg entry inh | FBPA Giardia inh | HCV inhibitor
Cc1cc(C)cc(Cn2ncc(Cl)c(Cl)c2=O)c1 | ? | 28µM | -84 | 11µM | - | ?
COc1cc(OC)cc(C(=O)Nc2ccc3nc(N4CCC(C)CC4)cc(C)c3c2)c1 | - | - | - | ? | . | .
CC(C)N(Cc1ccccc1)C(=O)c1nc(-c2ccc(Cl)cc2)n2c1CCCCC2 | ? | ? | - | . | . | .
CCN(CCO)c1nc(SC)nc2c1sc1nc(-c3ccco3)c3c(c12)CCC3 | - | ? | . | - | - | -
CC(O)(CS(=O)(=O)Cc1ccc(Cl)cc1)C(=O)Nc1cccc(C(F)(F)F)c1 (stereo not drawn) | - | - | -103 | - | - | -
O=C(NCCc1nnc2n1CCN(Cc1cc3ccccc3o1)CC2)c1ccoc1 | . | - | . | . | . | .
CC(=O)CSc1nc2c(c(=O)[nH]c(=O)n2C)n1Cc1cccc(Br)c1 | - | - | - | - | - | 12.6µM
O=C(Nc1cccc2ncccc12)c1ccc(Br)c([N+](=O)[O-])c1 | ? | - | -63 | ? | - | 13µM
CCOC(=O)c1c(C)[nH]c(C)c1C(=O)COC(=O)c1ccc(OC)cc1 | - | - | - | - | - | -
COc1ccc2c(c1)C(=O)C(=O)N2CC1COc2ccccc2O1 (stereo not drawn) | . | - | -82 | . | - | -
Oc1cc2c(cc1O)C(c1ccccc1)CNCC2 (stereo not drawn) | ? | - | - | 15.8µM! | - | -
COc1ccc(Cl)cc1NC(=O)CNC(c1ccccc1)c1ccccc1 | 2.5µM | - | - | ? | - | ?
COCc1oc2ccc(NS(=O)(=O)c3ccc(C)cc3)cc2c1C(=O)OC | - | - | - | ? | . | .
COc1cc(/C=N/NC(=O)c2cc(-c3cccc(OC(C)C)c3)nc3ccccc23)ccc1O | 3.55µM | - | -60.6 | 3.55µM | . | ?
c1ccc2c(c1)[nH]c1c(N3CCN(C4CCCCC4)CC3)ncnc12 | - | - | - | ? | - | -
COc1ccc(S[C@]2(c3nc(C)no3)CC(=O)N(P(=O)(OC)OC)[C@@H]2c2ccc(OC)cc2)cc1 | . | . | - | . | . | .
CC12CCCCCC3=CC(=O)C=C[C@]31OCC2 (stereo partly drawn) | . | . | - | . | . | .
COc1ccc(N2C(=O)[C@@H]3C[C@H]2CN3Cc2cccn2-c2ccccn2)cc1Cl | . | - | . | . | . | .
CN(CC(=O)NCCc1ccc(S(N)(=O)=O)cc1)Cc1c(F)cccc1Cl | . | - | - | - | - | -
COC1=CC2C(=O)C(C1=O)[C@H](c1ccccc1)[C@H]2C (stereo partly drawn) | . | . | . | - | . | .
CCOc1ccc(Nc2cc(C)nc3ccc(C)cc23)cc1 | 11µM | ? | -74 | ? | . | ?
COc1ccc(Cl)cc1/C=C/c1ccc2cccc(O)c2n1 | . | - | ? | . | - | ?
CCCCCCC#CC1C=CC(Oc2ccc(C=O)cc2)C(CO)O1 (stereo not drawn) | . | . | . | . | -[12.9 µM] | .
Cc1ccc(-n2cc(-c3ccc([N+](=O)[O-])cc3)[nH]c2=S)c(C)c1 | - | - | -64.3 | - | - | ?
COc1ccccc1N1CCN(C2CCCN(Cc3ccccc3OCCO)C2)CC1 (stereo not drawn) | - | - | - | ? | - | -
SMILES | LASV entry inh | FMDV antiviral | HCMV inh | Marburg entry inh | FBPA Giardia inh | HCV inhibitor
C[C@H](NC(=O)[C@@H](Cc1c[nH]c2ccccc12)NC(=O)[C@@H](N)Cc1cnc[nH]1)C(=O)N[C@@H](Cc1c[nH]c2ccccc12)C(=O)N[C@H](Cc1ccccc1)C(=O)N[C@@H](CCCCN)C(N)=O | . | . | . | . | - | .
CC(=O)N1CCN(c2ccc(Oc3ncnc4sccc34)cc2)CC1 | - | ? | -75.2 | - | - | ?
CCCn1c(-c2ccc(F)cc2)nc2c(NCCN(C(C)C)C(C)C)nc(C)nc21 | . | . | . | . | - | .
CC1CCN(CCCNC(=O)c2ccc(Cn3c(=S)[nH]c4ccc(Br)cc4c3=O)cc2)CC1 | . | . | . | . | - | .
O=C(C1CCCCC1)N1CCc2[nH]c3ccc(F)cc3c2C1 | . | - | - | . | - | -
CN1CCN(CC(=O)Nc2nc(-c3ccccc3)cs2)CC1 | - | - | - | - | - | -
COc1cc(/C=C/C(=O)c2ccc3c(c2)OCCO3)cc(OC)c1OC | . | ? | -99.5 | . | - | ?
COc1ccc(Cl)cc1NC(=O)CN1c2ccccc2CC1C (stereo not drawn) | - | - | ? | ? | - | 8.9µM
O=C(c1ccccc1)c1nn(-c2ccccc2)c(=O)cc1C(F)(F)F | ? | - | -67 | ? | - | ?
COc1cc2nc3occc3c(OC)c2cc1OC | ? | - | -72 | - | - | ?
Cc1cc2ccccn2c1C(=O)c1ccc(C#N)cc1 | ? | ? | -80.5 | - | - | -
O=C(CCCCCn1c(=O)[nH]c2ccccc2c1=O)N1CCN(c2cccc(C(F)(F)F)c2)CC1 | ? | - | - | . | . | .
CCc1ccccc1NC(=O)C1CCCN(C(=O)c2cnn(-c3ccccc3)c2-n2cccc2)C1 (stereo not drawn) | - | - | - | ? | . | .
CC(C)c1ccc(/C=C(\C#N)c2nc(-c3ccc(O)cc3)cs2)cc1 | - | - | -86.5 | . | . | .
CN(C)C(=O)CCc1ccc2c3c([nH]c2c1)[C@]1(CCC2CCCC2)[C@@H](C(=O)N2CCOCC2)C[C@H](CC(=O)NCCN2CCOCC2)C(=O)N1CC3 | . | - | - | . | . | 0.316µM
CC(=O)N/C(=C\c1ccccc1)C(=O)OCC(=O)NC1CCCC1 | - | - | - | - | - | -
CC(=O)c1c(C)[nH]c(C(=O)NCCc2cccc(C)c2)c1C | - | - | - | - | - | ?
CC(C)[C@@H](CC(=O)N[C@@H]1CCCC[C@H]1C(=O)N[C@H](CC(=O)N[C@@H](CCC(=O)O)CC(=O)O)Cc1c[nH]c2ccccc12)NC(=O)C[C@H](Cc1ccccc1)NC(=O)[C@@H]1CNCC[C@H]1N | . | . | . | . | - | .
CCOC(=O)c1nnc(-c2ccccc2)nc1Sc1ccccc1Cl | - | 25µM | - | ? | - | ?
COCCCN=C1NN=C(c2cc(C)n(Cc3ccccc3Cl)c2C)CS1 | ? | - | -64.5 | ? | - | ?
Cc1ccc(/C=C2\S/C(=N/S(=O)(=O)c3cccs3)NC2=O)cc1 | . | - | ? | . | - | -
Cc1cccc(N2CCN(S(=O)(=O)c3ccc(-c4cc(C(F)(F)F)on4)s3)CC2)c1C | - | - | - | . | . | .
COc1ccccc1N=c1scc(-c2ccc(S(=O)(=O)N3CCCC3)cc2)n1C | ? | 2.8µM | -97 | . | . | .
COc1ccc(Nc2nc(-c3c(C)nc4ncccn34)cs2)cc1 | . | ? | -98 | . | ? | 11µM
COC(=O)[C@]12C[C@H](CC(=O)NCC34CC5CC(CC(C5)C3)C4)C(=O)N(CCC3=CCCCC3)C1=C[C@H](COCc1ccccc1)O[C@@H]2C | . | . | - | . | . | .
SMILES | LASV entry inh | FMDV antiviral | HCMV inh | Marburg entry inh | FBPA Giardia inh | HCV inhibitor
Cc1nnc(SCC(=O)c2cc(C)n(-c3ccc4c(c3)OCO4)c2C)s1 | - | . | -65.7 | ? | ? | 11.2µM
Cc1cccc(NS(=O)(=O)c2ccc3oc(=O)c4ncn(C)c4c3c2)c1C | ? | - | - | . | . | .
CC(=O)Nc1ccc(NC(=O)c2sc3nc4n(c(=O)c3c2C)CCCCC4)cc1 | ? | - | -82 | - | - | ?
CC1(C)CC(=O)C(N=Nc2c(Cl)cc(Cl)cc2Cl)=C(O)C1 | - | - | - | ? | - | -
O=C(CN1CCCCC1)Nc1nc(-c2ccc(Cl)cc2)cs1 | - | - | ? | - | - | 10µM
CC(Sc1nc(-c2ccccc2)cc(C(F)(F)F)n1)C(=O)NCc1ccco1 (stereo not drawn) | - | - | - | ? | - | 11µM

Screening results (PubChem BioAssay)
